Assay [1] is described as follows: optical density shifts of acrAB sulA E. coli – strain DRC41, OD650, 48 h, E. coli filamentation inducer project, primary screen (AID 1152).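 Note: E. coli MC1000 strain DRC41 lacking acrAB efflux pump and sulA.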 The note with it: higher = more signal, called active from +8 up or from −8 down.
Assay [2] is described as follows: probe aLefty1 binding on compound microarray – biochemical, small-molecule microarray, 635/667 nm fluorescence, primary screen (AID 1153).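 Note: score merges spot fluorescence with signal-to-noise ratio from the scanned slide images.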 The conditions noted are these: higher = more signal.
Assay [3] can be described thus: plasmodial surface anion channel blockers, osmotic lysis – cell-based, P. falciparum Indochina, OD700, 1 h, primary screen (AID 1154). The note with it: P. falciparum Indochina infected RBC osmotic lysis, higher = more signal, called active from +8 up or from −8 down.
A short description of assay [4]: plasmodial surface anion channel blockers, osmotic lysis – cell-based, P. falciparum Indochina, OD700, 2 h, primary screen (AID 1155).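 Note: lysis reports solute entry through the parasite surface anion channel PSAC.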 The note with it: P. falciparum Indochina infected erythrocytes, higher = more signal, called active from +8 up or from −8 down.
Assay [5] can be described thus: changes in parasitized red cell lysis, either direction – P. falciparum Indochina, OD700, 3 h, PSAC antagonist project, primary screen (AID 1156). The note with it: P. falciparum-infected erythrocytes, osmotic lysis, higher = more signal, called active from +8 up or from −8 down.
The nature of assay [6]: plasmodial surface anion channel blockers, osmotic lysis – cell-based, P. falciparum Indochina, OD700, 18 h, primary screen (AID 1157). The note with it: P. falciparum Indochina infected erythrocytes, osmotic lysis OD700, 18 h; higher = more signal, called active from +8 up or from −8 down.
A short description of assay [7]: S6 kinase pathway phospho-S6 level changes – cell-based, A549, cytoblot, luminescence, serum-stimulated, primary screen (AID 1158).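 Note: serum-stimulated A549 lung adenocarcinoma cells; signal is phosphorylated S6 detected by cytoblot immunostaining with HRP secondary.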 The note with it: 5 h, higher = more signal.
The target in assay [8] is NADPH oxidase 2 (Homo sapiens) (UniProt P04839). The assay is described as follows: compounds shifting NOX2 Amplex Red fluorescence – cell-based, HEK293-NOX2, PMA-stimulated, NOX inhibitor project, primary screen (AID 1159). Note: test concentration not given here. The conditions noted are these: 45 min, higher = more signal, called active from +8 up or from −8 down.
For assay [9], the target named is NADPH oxidase 4 (Homo sapiens) (UniProt Q9NPH5). The assay is described as follows: compounds shifting NOX4 Amplex Red fluorescence – cell-based, HEK293-NOX4, tetracycline-induced, NOX inhibitor project, primary screen (AID 1160). The note with it: HEK293-NOX4, Amplex Red H2O2 fluorescence, 45 min; higher = more signal, called active from +8 up or from −8 down.
Assay [10] deals with NADPH oxidase 5 (Homo sapiens) (UniProt Q96PH1). The assay is described as follows: compounds shifting NOX5 Amplex Red fluorescence – cell-based, HEK293-NOX5, NOX inhibitor project, primary screen (AID 1161). The note with it: HEK293-NOX5, ionomycin, 45 min, higher = more signal.
Assay [11] can be described thus: compound effects on lung adenocarcinoma cell viability – A549, calcein-AM fluorescence, 48 h, basal, profiling panel (AID 1162). Note: test concentration not given here. The conditions noted are these: higher = more signal.
A short description of assay [12]: compound effects on differentiated 3T3-L1 adipocyte viability – cell-based, 3T3-L1 adipocytes, calcein-AM fluorescence, 48 h, basal, profiling panel (AID 1163). Note: test concentration not given here. The note with it: 3T3-L1 adipocytes viability, higher = more signal.
Assay [13] in a line: compound effects on hepatocellular carcinoma cell viability – HepG2, calcein-AM fluorescence, 48 h, basal, profiling panel (AID 1164). Note: test concentration not given here. The note with it: higher = more signal.
Assay [14] can be described thus: compound effects on multiple myeloma cell viability – MM1S, calcein-AM fluorescence, 48 h, basal, profiling panel (AID 1165).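 Note: viability of MM1S multiple myeloma cells under basal unstimulated conditions; test concentration not given here.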 The note with it: higher = more signal.
A short description of assay [15]: calcein-AM signal in unstimulated myeloma cells – cell-based, calcein-AM fluorescence, 48 h, PK04 Diversity Set, profiling panel (AID 1166).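 Note: cells grown under basal conditions without added stimulus; test concentration not given here.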 The conditions noted are these: RPMI8226 myeloma viability, higher = more signal.
Assay [16] is described as follows: JC-1 mitochondrial signal, unstimulated HepG2 cells – cell-based, JC-1 fluorescence, 24 h, 100 nL compound, profiling panel (AID 1167). Note: test concentration not given here. The conditions noted are these: HepG2 mitochondrial potential, higher = more signal.
A short description of assay [17]: JC-1 mitochondrial signal, unstimulated adipocytes – cell-based, JC-1 fluorescence, 3T3-L1 adipocytes, 24 h, 100 nL compound, profiling panel (AID 1168). Note: test concentration not given here. The note with it: JC-1 mitochondrial fluorescence, higher = more signal, called active from +8 up or from −8 down.
Assay [18] can be described thus: JC-1 mitochondrial signal, unstimulated myeloma cells – cell-based, JC-1 fluorescence, RPMI8226, 24 h, 100 nL compound, profiling panel (AID 1169). Note: test concentration not given here. The note with it: JC-1 mitochondrial potential fluorescence, higher = more signal.
The nature of assay [19]: JC-1 mitochondrial signal, unstimulated MM1S myeloma – cell-based, JC-1 fluorescence, 24 h, 100 nL compound, profiling panel (AID 1170). Note: test concentration not given here. The note with it: MM1S mitochondrial potential, higher = more signal.
The nature of assay [20]: resazurin metabolic signal in A549 cells – cell-based, resazurin fluorescence, 24 h, PK04 Diversity Set, profiling panel (AID 1171). Note: test concentration not given here. The note with it: A549 viability, higher = more signal, called active from +8 up or from −8 down. For orientation: The colour change of resazurin is a common sign of viable cells or microbes.

The source of these data is PubChem BioAssay.

Calls of active or inactive are those of the source.

Sequence of NADPH oxidase 2 (Homo sapiens) (P04839 whole entry, looked up): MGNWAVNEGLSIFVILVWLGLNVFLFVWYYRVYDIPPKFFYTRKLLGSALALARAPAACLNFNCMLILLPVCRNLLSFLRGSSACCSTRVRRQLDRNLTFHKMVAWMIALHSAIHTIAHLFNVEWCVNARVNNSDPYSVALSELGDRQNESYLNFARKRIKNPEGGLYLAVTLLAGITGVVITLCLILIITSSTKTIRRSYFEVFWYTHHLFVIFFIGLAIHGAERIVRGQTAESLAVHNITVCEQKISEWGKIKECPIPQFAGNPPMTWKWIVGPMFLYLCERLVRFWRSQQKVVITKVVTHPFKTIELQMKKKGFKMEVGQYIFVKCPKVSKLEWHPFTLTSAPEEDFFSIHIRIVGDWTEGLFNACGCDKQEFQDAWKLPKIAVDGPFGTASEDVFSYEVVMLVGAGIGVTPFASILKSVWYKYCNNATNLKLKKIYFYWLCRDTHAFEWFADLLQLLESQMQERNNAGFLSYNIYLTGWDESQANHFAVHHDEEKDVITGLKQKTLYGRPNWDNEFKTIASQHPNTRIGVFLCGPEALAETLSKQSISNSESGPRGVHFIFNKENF
Sequence of NADPH oxidase 5 (Homo sapiens) (Q96PH1 whole entry, looked up): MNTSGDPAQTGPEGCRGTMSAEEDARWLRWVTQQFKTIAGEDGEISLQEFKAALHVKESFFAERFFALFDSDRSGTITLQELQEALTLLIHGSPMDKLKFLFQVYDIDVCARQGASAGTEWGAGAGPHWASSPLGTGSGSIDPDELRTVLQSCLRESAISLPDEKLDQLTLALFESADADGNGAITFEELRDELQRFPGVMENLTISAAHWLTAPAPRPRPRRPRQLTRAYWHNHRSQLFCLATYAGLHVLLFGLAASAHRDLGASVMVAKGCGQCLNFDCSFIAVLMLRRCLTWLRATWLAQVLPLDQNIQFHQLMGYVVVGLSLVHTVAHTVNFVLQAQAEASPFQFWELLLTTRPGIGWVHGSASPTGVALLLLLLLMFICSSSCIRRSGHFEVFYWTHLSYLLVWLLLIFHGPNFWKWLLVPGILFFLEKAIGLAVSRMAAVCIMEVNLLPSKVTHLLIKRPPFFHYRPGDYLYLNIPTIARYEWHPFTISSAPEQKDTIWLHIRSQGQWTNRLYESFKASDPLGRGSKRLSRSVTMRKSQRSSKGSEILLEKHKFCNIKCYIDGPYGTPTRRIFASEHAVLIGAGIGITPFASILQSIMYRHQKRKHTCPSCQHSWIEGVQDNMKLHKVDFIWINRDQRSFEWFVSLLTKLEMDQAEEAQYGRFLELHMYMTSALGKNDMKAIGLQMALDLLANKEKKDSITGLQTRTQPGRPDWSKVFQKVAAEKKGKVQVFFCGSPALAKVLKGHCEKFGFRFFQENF
Sequence of NADPH oxidase 4 (Homo sapiens) (Q9NPH5 whole entry, looked up): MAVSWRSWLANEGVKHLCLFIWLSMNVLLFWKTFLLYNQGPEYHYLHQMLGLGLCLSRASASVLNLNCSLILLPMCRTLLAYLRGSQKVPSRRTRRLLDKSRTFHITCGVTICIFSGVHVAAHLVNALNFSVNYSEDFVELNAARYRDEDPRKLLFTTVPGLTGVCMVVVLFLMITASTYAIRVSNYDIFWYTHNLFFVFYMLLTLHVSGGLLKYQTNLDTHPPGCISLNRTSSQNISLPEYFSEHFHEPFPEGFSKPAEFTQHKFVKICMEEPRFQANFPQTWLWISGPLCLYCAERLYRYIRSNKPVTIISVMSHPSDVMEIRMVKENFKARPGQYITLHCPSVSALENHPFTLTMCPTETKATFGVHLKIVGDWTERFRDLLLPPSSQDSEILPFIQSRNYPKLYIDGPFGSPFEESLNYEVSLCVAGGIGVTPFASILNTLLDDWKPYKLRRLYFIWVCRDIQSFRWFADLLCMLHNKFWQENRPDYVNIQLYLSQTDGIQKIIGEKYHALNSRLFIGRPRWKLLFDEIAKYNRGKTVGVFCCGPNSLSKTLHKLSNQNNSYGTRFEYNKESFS

As to `CC(C)C(CO)N1C(=O)[C@]2(C)C3C(=O)OCCC/C=C\[C@H]3OC23C=CCN(c2ccc(Cl)cc2)C(=O)[C@@H]13` (stereo not given in full), the z-score in [1] is -0.785 (inactive); in assay [3], 1.12 (inactive); in assay [4], 0.31 (inactive); in assay [5] it was 0.787 (inactive); in [6] it was 0.673 (inactive); in assay [7], -0.197. The z-score is 1.47 (inactive) in assay [8]; 1.04 (inactive) in assay [9]; 1.69 in assay [10]; -0.0554 in assay [11]; -0.199 in assay [12]; 1.08 in [13]. The z-score in [14] was 0.547; in assay [15], 0.163; in assay [16], -0.484; in assay [17], -0.52 (inactive); in [18], -0.634; in assay [19], -0.0291. Moreover, the z-score in assay [20] was -0.503 (inactive). The compound also yielded a composite z-score in assay [2] of -0.0929.
Turning to `C[C@@H](OCc1ccccc1)C1NC(=O)[C@@]23C(=O)N[C@@H](Cc4ccccc4)C2[C@H](C)[C@@]2(C)O[C@H]2C3/C=C/C/C=C\CNC(=O)CNC1=O` (stereo not given in full), the z-score in assay [1] was -0.824 (inactive); in assay [3], 1.53 (inactive); in assay [4] it was 0.095 (inactive); in [5], 0.543 (inactive); in [6] it was -0.0634 (inactive); in [7], -0.213. Further, the z-score in assay [8] was 1.01 (inactive); in [9] it was 1.32 (inactive); in [10], 1.56; in assay [11] it was 0.758; in assay [12] it was 1.41; in [13], -0.762. Besides, the z-score in assay [14] is 0.125; in [15], -1.25; in assay [16], -0.332; in [17], -0.475 (inactive); in [18] it was 0.158; in [19], 0.146. Also, the z-score in assay [20] was -0.694 (inactive). The same compound registered a composite z-score in assay [2] of -0.012.
Turning to `C=CCN1C(=O)[C@@]2(O[C@@H](CCn3cc([C@H](O)c4ccccc4)nn3)[C@H]([Si](C)(C)c3ccc(OC)cc3)[C@H]2C)c2ccccc21`, the z-score in assay [1] was 0.508 (inactive); in assay [3], 7.57 (inactive); in assay [4], 1.93 (inactive); in [5] it was 1.04 (inactive); in [6] it was 0.916 (inactive); in assay [7] it was 0.32. Besides, the z-score in assay [8] is 0.997 (inactive); in assay [9], 0.99 (inactive); in [10] it was -1.6; in assay [11], -1.05; in assay [12], 0.432; in [13] it was -1.49. In addition, the z-score is -2.7 in assay [14]; -4.27 in [15]; 1.06 in assay [16]; -0.644 (inactive) in assay [17]; -0.967 in [18]; -0.364 in assay [19]. In assay [20], the z-score was -1.76 (inactive). Moreover, the composite z-score in assay [2] stood at 0.276.
Consider `CC(C)N1CC=CC23O[C@@H]4C=CCCOC(=O)C4[C@H]2C(=O)N(CCO)[C@@H]3C1=O` (stereo not given in full), for which the z-score in assay [1] was 2.1 (inactive); in assay [3], 0.326 (inactive); in assay [4], 0.568 (inactive); in assay [5] it was 1.03 (inactive); in assay [6], 0.406 (inactive); in [7], 0.468. Further, the z-score in [8] is 1.37 (inactive); in [9], 0.509 (inactive); in [10], 1.54; in assay [11], -0.555; in [12] it was -0.0175; in assay [13] it was -2.03. Moreover, the z-score is 0.506 in [14]; 0.0275 in assay [15]; -0.333 in assay [16]; 0.5 (inactive) in [17]; 1 in assay [18]; 0.862 in assay [19]. Also, the z-score in [20] was 1.06 (inactive). The composite z-score in [2] is -0.357.
On to `CC(=O)NCCCC[C@@H]1NC(=O)[C@@H]2C[C@H](C(=O)O)[C@H](c3ccc(O)cc3)N2C1=O`, for which the z-score is 0.139 (inactive) in [1]; 1.15 (inactive) in assay [3]; 0.508 (inactive) in assay [4]; 1.08 (inactive) in [5]; 0.275 (inactive) in assay [6]; -0.544 in assay [7]. Moreover, the z-score in assay [8] was 1.03 (inactive); in assay [9], -1.04 (inactive); in assay [10], 0.422; in assay [11] it was 0.0665; in assay [12] it was 0.384; in [13] it was -0.552. Besides, the z-score in [14] was 0.421; in assay [15], -0.105; in [16], -1.14; in assay [17] it was -0.352 (inactive); in assay [18], 0.667; in [19], 0.237. Also, the z-score in assay [20] is -0.179 (inactive). In assay [2], this compound registered a composite z-score of 0.202.
`CCOC(=O)C1=CC[C@@H](c2ccccc2C(F)(F)F)N(S(=O)(=O)c2ccc(C)cc2)C1`: the z-score in [1] is -0.007 (inactive); in assay [3], 0.565 (inactive); in assay [4], -0.555 (inactive); in assay [5], -0.892 (inactive); in [6], -1.92 (inactive); in assay [7], 0.39. Besides, the z-score in assay [8] was 0.17 (inactive); in assay [9], -0.742 (inactive); in [10] it was -0.836; in assay [11], -0.82; in assay [12], 0.605; in [13] it was 1.31. Besides, the z-score was -0.925 in [14]; -1.28 in [15]; 2.51 in assay [16]; 0.0742 (inactive) in assay [17]; -0.226 in assay [18]; -0.435 in assay [19]. Besides, in assay [20], the z-score was -1.27 (inactive). The compound further gave a composite z-score in [2] of 0.743.
Consider `C=CCNC(=O)[C@@H]1[C@H]2C(=O)O[C@H](c3ccccc3)[C@H](c3ccccc3)N2[C@H](c2ccccc2OCCO)[C@@]12C(=O)N(C(=O)OCCOC)c1ccc(C#CC3=CCCCC3)cc12`, for which the z-score in assay [1] is 0.889 (inactive); in [3], 2.66 (inactive); in assay [4], 0.741 (inactive); in assay [5], 0.123 (inactive); in assay [6], 0.906 (inactive); in [7], 0.325. The z-score is 1.54 (inactive) in assay [8]; 1.44 (inactive) in assay [9]; 1.32 in assay [10]; 0.428 in assay [11]; 1.16 in [12]; -0.555 in assay [13]. Moreover, the z-score was -2.48 in [14]; -2.4 in assay [15]; -0.149 in assay [16]; 1.74 (inactive) in assay [17]; -1.01 in assay [18]; -1.82 in [19]. For the same compound, the z-score in assay [20] is -0.996 (inactive). The compound also showed a composite z-score in assay [2] of -0.0075.
